A549 tox-1 – kills or reduces viability of A549 cells in Nrf2 counter-screen. A549 ARE-Fluc cells, CellTiter-Fluor viability, 18-24 h. Potency, µM (top dose mostly 46 µM), hits mostly inhibitors. 0.16% of 390,000 active
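Cytotoxicity counterscreen: CellTiter-Fluor fluorescence was measured in A549 ARE_Fluc cells after 18-24 h of compound exposure in a concentration series. The subsequent BugLite luminescent read reports ARE-luciferase activity.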
Nrf2 block – Nrf2 pathway inhibition | A549 ARE-Fluc reporter, luciferase luminescence, 18-24 h | Potency, µM (titrated, usually from 46 µM), most hits filed as inhibitors | 2.1% of 360,000 active; also: nearly all actives have a fitted effect of over 60% in size
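Two sequential reads on A549 ARE_Fluc cells exposed to compound for 18-24 h: a CellTiter-Fluor fluorescence read for viability, then a luciferase luminescence read for Nrf2/ARE activity.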
ATXN2 expr inh – ATXN2 expression inhibition. HEK-293 ATXN2-luciferase reporter, luminescence, 24 h. Potency, µM (doses to about 57 µM), usual class: inhibitors. 0.72% of 360,000 active. AID 1745845; also: nearly all actives have a fitted effect of over 55% in size
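ATXN2-luciferase reporter cells (luciferase flanked by upstream and downstream ATXN2 gene portions) were treated 24 h at 37 °C with compounds at up to 57 uM. SteadyGlo luminescence gave expression; GF-AFC fluorescence gave viability.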
ATXN viability – viability counter-screen for ATXN expression inhibitors | 0.49% of 400,000 active | Potency, µM (series often up to 56.7 µM), usual class: cytotoxic | S2 cells (HEK-293 line with an ATXN2-luciferase reporter) viability, CellTiter-Fluor protease fluorescence, 24 h; also: nearly all actives have a fitted effect of over 40% in size
Nrf2 ARE act – activators of Nrf2 (ARE) signaling. Potency, µM (titrated, usually from 46.1 µM), usual class: activators. AREc32 ARE-luciferase reporter (MCF7-derived line), luminescence, 24 h. 0.31% of 410,000 active; also: nearly all actives have a fitted effect of over 65% in size
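AREc32 cells carrying an ARE-driven firefly luciferase reporter were seeded at 1000 cells/well in OPTI-MEM with 5% FBS, then exposed to compound for 24 hr at 37 deg C. Luminescence was read with Steady-Glo after 30 min at RT.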
FLuc counter 3 – blocks purified firefly luciferase in Nrf2 counterscreen | shares compounds with Nrf2 block | AID 720522 | Potency, µM (top dose mostly 57.5 µM), usual class: inhibitors | 4% of 1,400 active | purified firefly luciferase, luminescence inhibition; also: nearly all actives have a fitted effect of over 65% in size
Target sequence (P08659 whole entry, looked up): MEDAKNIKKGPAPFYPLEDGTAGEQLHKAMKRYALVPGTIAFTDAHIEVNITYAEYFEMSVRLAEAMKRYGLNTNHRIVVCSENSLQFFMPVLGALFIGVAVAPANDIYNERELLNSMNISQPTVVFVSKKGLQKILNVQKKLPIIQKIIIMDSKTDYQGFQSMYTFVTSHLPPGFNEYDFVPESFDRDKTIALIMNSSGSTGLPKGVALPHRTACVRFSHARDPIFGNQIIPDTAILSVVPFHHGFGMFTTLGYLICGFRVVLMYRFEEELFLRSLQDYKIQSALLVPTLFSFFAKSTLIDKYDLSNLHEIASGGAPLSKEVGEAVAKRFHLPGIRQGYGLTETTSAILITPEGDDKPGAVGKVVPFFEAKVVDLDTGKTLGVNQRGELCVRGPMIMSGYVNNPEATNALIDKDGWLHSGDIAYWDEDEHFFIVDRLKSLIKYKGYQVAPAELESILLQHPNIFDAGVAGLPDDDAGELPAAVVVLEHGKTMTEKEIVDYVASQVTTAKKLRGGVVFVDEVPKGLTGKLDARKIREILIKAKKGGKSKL
A549 tox-2 – toxic to A549 ARE-Fluc cells in Nrf2 counterscreen; shares compounds with Nrf2 block; A549 ARE-Fluc cells, cytotoxicity counterscreen; Potency, µM (top dose mostly 46.1 µM), hits mostly inhibitors; 2% of 1,400 active; AID 720523;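 also: cells exposed to compounds for 18 to 24 hours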
Nrf2 ARE inh – reduces Nrf2 ARE reporter signal in A549 cells | 74% of 1,400 active | A549 ARE-firefly luciferase reporter, luminescence | shares compounds with Nrf2 block | Potency, µM (doses to about 46.1 µM), actives largely listed as inhibitors; also: nearly all actives have a fitted effect of over 65% in size
SK-N-SH 3D tox – SK-N-SH 3D spheroid viability loss; shares compounds with ATXN2 expr inh; SK-N-SH 3D spheroid viability, PI/Hoechst imaging, 72 h; Potency, µM (titrated, usually from 30.7 µM), usual class: inhibitors; 70% of 65 active
SJGBM2 3D viab – lowers viability of SJ-GBM2 3D spheroids; SJ-GBM2 3D spheroid viability, PI/Hoechst imaging, 72 h; 80% of 65 active; shares compounds with ATXN2 expr inh; Potency, µM (top dose mostly 30.7 µM), hits mostly inhibitors
Daoy 3D tox – kills Daoy spheroids in orthogonal 3D test; shares compounds with ATXN2 expr inh; Daoy 3D spheroid viability, PI/Hoechst imaging, 72 h; Potency, µM (top dose mostly 30.7 µM), actives largely listed as inhibitors; 50% of 65 active
TC32 3D caspase – activates caspase in TC32 3D spheroids | 30% of 65 active | shares compounds with ATXN2 expr inh | AID 1347138 | TC32 3D spheroids, caspase-3/7 fluorescence imaging, 24 h | Potency, µM (doses to about 30.7 µM), most hits filed as inhibitors
TC32 3D tox – TC32 3D spheroid viability loss; shares compounds with ATXN2 expr inh; TC32 3D spheroid viability, PI/Hoechst imaging, 72 h; Potency, µM (titrated, usually from 30.7 µM), actives largely listed as inhibitors; 60% of 65 active; AID 1347139
MG63 3D tox – MG-63 (6-TG R) 3D spheroid viability loss. shares compounds with ATXN2 expr inh. MG-63 (6-TG R) 3D spheroid viability, PI/Hoechst imaging, 72 h. Potency, µM (titrated, usually from 30.7 µM), most hits filed as inhibitors. 50% of 65 active
RD 3D tox – RD 3D spheroid viability loss; 50% of 65 active; shares compounds with ATXN2 expr inh; AID 1347141; Potency, µM (doses to about 30.7 µM), actives largely listed as inhibitors; RD rhabdomyosarcoma 3D spheroid viability, PI/Hoechst imaging, 72 h
Large screens that a line does not name were inactive (follow-up assays come after a bar, where shown). Most compounds without a hit are left out; they make up all but 2.9% or so of the library. Calls follow the shape of the dose curve; as a rule, active = well fitted curve in the direction sought with a large enough effect; inconclusive = small, poorly fitted or top-dose-only effect, or another doubt; inactive = no such curve, though single readings can be large; an effect the other way counts as inactive or inconclusive.

O=C(Nc1nc2ccccc2n1Cc1ccc(Cl)cc1)c1ccco1	A549 tox-1 inconclusive
COc1cc([C@@H]2c3cc4c(cc3[C@@H](O[C@@H]3O[C@@H]5CO[C@@H](C)O[C@@H]5[C@H](O)[C@@H]3O)[C@H]3COC(=O)[C@H]23)OCO4)cc(OC)c1O	ATXN2 expr inh 0.77µM (no result: A549 tox-1, Nrf2 block, ATXN viability, Nrf2 ARE act) | SK-N-SH 3D tox 0.57µM | SJGBM2 3D viab 0.26µM | Daoy 3D tox 0.46µM | TC32 3D caspase inconclusive | TC32 3D tox 0.26µM | MG63 3D tox inconclusive | RD 3D tox inconclusive
CCOC(=O)c1ccc(NC(=S)N(CCN(C)C)Cc2cccs2)cc1	Nrf2 block inconclusive
Cc1ccc(S(=O)(=O)N2CCN(C(=O)C3CCN(c4ncnc5sc(C)c(C)c45)CC3)CC2)c(C)c1	Nrf2 block 8.2µM (no result: ATXN2 expr inh) | FLuc counter 3 inactive | A549 tox-2 inactive | Nrf2 ARE inh 12µM
COc1cc([C@@H]2c3cc4c(cc3C(O[C@@H]3O[C@@H]5CO[C@@H](c6cccs6)OC5[C@H](O)[C@H]3O)C3COC(=O)[C@@H]32)OCO4)cc(OC)c1O (stereo partly drawn)	none (no result: A549 tox-1, Nrf2 block, ATXN2 expr inh, ATXN viability, Nrf2 ARE act) | SK-N-SH 3D tox 0.057µM | SJGBM2 3D viab 0.032µM | Daoy 3D tox 0.041µM | TC32 3D caspase inconclusive | TC32 3D tox 0.016µM | MG63 3D tox 4.1µM | RD 3D tox 5.7µM
CCN(CC)CCN(C(=O)CCOc1ccccc1)c1nc2c(F)cc(F)cc2s1	none
Cc1cc(O)ccc1Nc1cc(-c2cccc(N)c2)ncn1	none (no result: A549 tox-1, Nrf2 block)
CN(Cc1cnc2nc(N)nc(N)c2n1)c1ccc(C(=O)NC(CCC(=O)O)C(=O)O)cc1C(F)(F)F (stereo not drawn)	Nrf2 block inconclusive, ATXN2 expr inh inconclusive
COc1nc(C#N)nc(N2CCCCC2)n1	none (no result: ATXN2 expr inh, ATXN viability, Nrf2 ARE act)
COc1ccc(OC)c(/C=C/C(=O)N2CCN(S(=O)(=O)c3cc(C)ccc3C)CC2)c1	none
Cc1c(NC(=O)c2sc3c([N+](=O)[O-])cccc3c2Cl)cccc1-c1nc2ccccc2o1	none
C[C@]12C=CC(=O)C=C1CC[C@H]1[C@@H]3C[C@@H](O)[C@](O)(C(=O)CO)[C@@]3(C)C[C@H](O)[C@@]12F	Nrf2 block 0.41µM | FLuc counter 3 inactive | A549 tox-2 inactive | Nrf2 ARE inh 0.092µM | SK-N-SH 3D tox inconclusive | SJGBM2 3D viab 0.46µM | Daoy 3D tox inactive | TC32 3D caspase inconclusive | TC32 3D tox 7.2µM | MG63 3D tox inactive | RD 3D tox inactive
CC(C)[C@H](CO)Nc1nc(Nc2ccc(Cl)c(C(=O)O)c2)c2ncn(C(C)C)c2n1	none
CCN(CC)S(=O)(=O)c1cccc(S(=O)(=O)N2CCCCC2)c1	none
Cc1csc2c(N3CCC(C(=O)O)CC3)ncnc12	none (no result: ATXN2 expr inh)
COc1ccc(-c2nc(CSCC(=O)N3CCN(C)CC3)c(C)o2)cc1OC	none
O=C(O)CSc1cc(NS(=O)(=O)c2ccc(Br)cc2)c2ccccc2c1O	Nrf2 block 2.3µM (no result: ATXN2 expr inh) | FLuc counter 3 12µM | A549 tox-2 inactive | Nrf2 ARE inh inactive
CCC(=O)Nc1ccc(C(=O)OCc2ccccc2)cc1	none
CC1(c2ccc3ccccc3c2)NC(=O)N(CC(=O)N2CCN(Cc3ccc(C#N)cc3)CC2)C1=O (stereo not drawn)	Nrf2 block 0.411µM, ATXN viability inconclusive | FLuc counter 3 inactive | A549 tox-2 inactive | Nrf2 ARE inh 0.82µM
Cc1ccc(-c2onc(C)c2C)cc1S(=O)(=O)N1c2ccccc2CC1C (stereo not drawn)	Nrf2 block 8.2µM | FLuc counter 3 inactive | A549 tox-2 inactive | Nrf2 ARE inh inconclusive
CSc1ccccc1OCc1cc(C(=O)NC2CCc3ccccc32)no1 (stereo not drawn)	none
CN(c1cccc(NC(=O)CN(c2ccc(C34CC5CC(CC(C5)C3)C4)cc2)S(C)(=O)=O)c1)S(C)(=O)=O	A549 tox-1 inconclusive, Nrf2 block 7.3µM, ATXN2 expr inh inconclusive, ATXN viability inconclusive | FLuc counter 3 inactive | A549 tox-2 inconclusive | Nrf2 ARE inh 21µM

Assay outcomes as filed in PubChem BioAssay.
